In PubChem BioAssay (NCI):
Compounds without any hit were thinned out: in the full panel of roughly 83,000, 20% have a hit.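 Values shown are percent growth following 48 h exposure of cells in 96-well plates to a single concentration of compound; below 10 was considered active.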 The source made the active and inactive calls.

Experiments:
Experiment in all cases: NCI-60 one-dose screen, 48 h (100 = growth as untreated, 0 = no growth, -100 = all killed)
Conditions in all cases: 10 µM unless noted
SR leukemia = system: SR leukemia
RPMI-8226 leukemia = system: RPMI-8226 leukemia
OVCAR-8 ovarian = system: OVCAR-8 ovarian
OVCAR-5 ovarian = system: OVCAR-5 ovarian
OVCAR-4 ovarian = system: OVCAR-4 ovarian
IGROV1 ovarian = system: IGROV1 ovarian
OVCAR-3 ovarian = system: OVCAR-3 ovarian
HS 578T breast = system: HS 578T breast
NCI/ADR-RES ovarian = system: NCI/ADR-RES ovarian
T-47D breast = system: T-47D breast
BT-549 breast = system: BT-549 breast
MDA-MB-435 melanoma = system: MDA-MB-435 melanoma
SW-620 colon = system: SW-620 colon
MCF7 breast = system: MCF7 breast
HCT-116 colon = system: HCT-116 colon
HCC-2998 colon = system: HCC-2998 colon
KM12 colon = system: KM12 colon
SK-OV-3 ovarian = system: SK-OV-3 ovarian

Measured: growth

Cc1ccc(S(=O)(=O)N(CC[C@@H]2C[C@H]2c2cc3ccccc3o2)C(=O)NC2CCCCC2)cc1
inactive: SR leukemia 100% | RPMI-8226 leukemia 107% | OVCAR-8 ovarian 98.8% | OVCAR-5 ovarian 95.7% | OVCAR-4 ovarian 93% | IGROV1 ovarian 95.8% | OVCAR-3 ovarian 104% | HS 578T breast 89.8% | NCI/ADR-RES ovarian 86.9% | T-47D breast 70.9% | BT-549 breast 112% | MDA-MB-435 melanoma 101% | SW-620 colon 92.1% | MCF7 breast 93.4% | HCT-116 colon 85% | HCC-2998 colon 101% | KM12 colon 105%

O=C(/C=C/C12c3ccccc3C(c3ccccc31)C1C(=O)N(c3ccc(Cl)cc3)C(=O)C12)c1ccccn1 (stereo unspecified)
inactive: SR leukemia 13.6% | OVCAR-8 ovarian 21.1% | HS 578T breast 13.9%
active: RPMI-8226 leukemia 3.98% | OVCAR-5 ovarian -43.3% | OVCAR-4 ovarian -6.96% | IGROV1 ovarian -36.6% | OVCAR-3 ovarian -71.6% | NCI/ADR-RES ovarian 8.16% | T-47D breast -3.33% | BT-549 breast -49.6% | MDA-MB-435 melanoma -29.1% | SW-620 colon -12.4% | MCF7 breast 2.48% | HCT-116 colon -69.2% | HCC-2998 colon -87.4% | KM12 colon -60.8%

Nc1c(-c2nc3ccccc3c(=O)[nH]2)nnn1-c1ccc(Cl)cc1
inactive: SR leukemia 56.2% | RPMI-8226 leukemia 90.6% | OVCAR-8 ovarian 56.1% | OVCAR-5 ovarian 97.8% | IGROV1 ovarian 83% | OVCAR-3 ovarian 89.2% | HS 578T breast 51.1% | NCI/ADR-RES ovarian 56.4% | T-47D breast 27.2% | BT-549 breast 77.8% | MDA-MB-435 melanoma 83.3% | SW-620 colon 99.2% | MCF7 breast 90% | HCT-116 colon 78.8% | HCC-2998 colon 104% | KM12 colon 82.8%
active: OVCAR-4 ovarian -4.08%

CCOC(=O)c1c(C)nc2c(c1N)/C(=C/c1ccc(OC)cc1)C(=O)N2Cc1ccc(F)cc1
inactive: OVCAR-4 ovarian 20.9% | HS 578T breast 54.7% | NCI/ADR-RES ovarian 15.1%
active: SR leukemia 1.71% | RPMI-8226 leukemia -17.2% | OVCAR-8 ovarian 8.74% | OVCAR-5 ovarian -45.2% | IGROV1 ovarian -9.78% | OVCAR-3 ovarian -91.4% | T-47D breast -0.0776% | BT-549 breast -85.5% | MDA-MB-435 melanoma -62.1% | SW-620 colon -58.9% | MCF7 breast -35.7% | HCT-116 colon -85.4% | HCC-2998 colon -83.7% | KM12 colon -59.7%

N#Cc1c(NC(=O)c2ccccc2I)sc2c1CCCC2
active: MDA-MB-435 melanoma -4.69%
inactive: SR leukemia 38.6% | RPMI-8226 leukemia 46.4% | OVCAR-8 ovarian 51.4% | OVCAR-5 ovarian 70.8% | OVCAR-4 ovarian 79.9% | IGROV1 ovarian 50.6% | OVCAR-3 ovarian 15.7% | HS 578T breast 32.1% | NCI/ADR-RES ovarian 13.2% | T-47D breast 61.4% | BT-549 breast 52.2% | SW-620 colon 21% | MCF7 breast 15% | HCT-116 colon 26.4% | HCC-2998 colon 71.6% | KM12 colon 34.2%

COc1cc2ccccc2cc1C(=O)NC(=S)Nc1ccc(-c2nc3ccccc3[nH]2)cc1
inactive: SR leukemia 28.3% | RPMI-8226 leukemia 71.5% | OVCAR-8 ovarian 93.1% | OVCAR-5 ovarian 103% | IGROV1 ovarian 83.2% | OVCAR-3 ovarian 55% | HS 578T breast 30.7% | NCI/ADR-RES ovarian 59.4% | T-47D breast 76.9% | BT-549 breast 45.6% | MDA-MB-435 melanoma 80.2% | SW-620 colon 80.5% | MCF7 breast 59% | HCT-116 colon 82% | HCC-2998 colon 96.3% | KM12 colon 68.2%
active: OVCAR-4 ovarian -35.9%

COC(=O)[C@]12CC[C@@H](C)[C@H](C)[C@@H]1C1=CC[C@@H]3[C@@]4(C)C(C=O)=C[C@@](C)(CO)C4=CC[C@@]3(C)[C@]1(C)CC2
inactive: SR leukemia 15.5% | RPMI-8226 leukemia 12.8% | OVCAR-8 ovarian 32.2% | OVCAR-5 ovarian 62.9% | OVCAR-4 ovarian 31.7% | IGROV1 ovarian 45.4% | OVCAR-3 ovarian 24.3% | HS 578T breast 47.5% | NCI/ADR-RES ovarian 31.9% | T-47D breast 20.8% | MDA-MB-435 melanoma 39.6% | SW-620 colon 27.9% | MCF7 breast 18.1% | HCC-2998 colon 16.1% | KM12 colon 21.6%
active: HCT-116 colon 6.65%

CCOC(=O)c1c2c(c(C)n1C)-c1nn(Cc3ccc(OC)cc3)cc1CC2
inactive: SR leukemia 71.2% | RPMI-8226 leukemia 77.8% | OVCAR-8 ovarian 100% | OVCAR-4 ovarian 71.2% | SK-OV-3 ovarian 109% | IGROV1 ovarian 111% | OVCAR-3 ovarian 108% | T-47D breast 64.4% | BT-549 breast 271% | MDA-MB-435 melanoma 100% | SW-620 colon 96.9% | MCF7 breast 99.3% | HCT-116 colon 84.4% | HCC-2998 colon 109% | KM12 colon 92.4%

Oc1[nH]c2ccccc2c1/C=c1/cc2c(c(-c3ccc(F)cc3)n1)=Nc1ccccc1-2
inactive: SR leukemia 10% | KM12 colon 14.6%
active: RPMI-8226 leukemia -40.5% | OVCAR-8 ovarian -19.6% | OVCAR-5 ovarian 0.0696% | OVCAR-4 ovarian -65.1% | IGROV1 ovarian -7.94% | OVCAR-3 ovarian -77% | HS 578T breast -7.82% | NCI/ADR-RES ovarian -18.7% | T-47D breast -37.1% | MDA-MB-435 melanoma -30.4% | SW-620 colon -10.6% | MCF7 breast -62.4% | HCT-116 colon -61.3% | HCC-2998 colon -63.7%

CCCCNCC(=O)Nc1ccc(C(=O)OCC)cc1
inactive: SR leukemia 87% | RPMI-8226 leukemia 94% | OVCAR-8 ovarian 104% | OVCAR-5 ovarian 109% | OVCAR-4 ovarian 114% | IGROV1 ovarian 105% | OVCAR-3 ovarian 113% | NCI/ADR-RES ovarian 107% | T-47D breast 96.8% | BT-549 breast 92.5% | MDA-MB-435 melanoma 105% | SW-620 colon 105% | MCF7 breast 98.4% | HCT-116 colon 86.4% | HCC-2998 colon 100% | KM12 colon 103%

CCN(CC)CC(O)CNc1c2ccc(Cl)cc2nc2ccc(OC)cc12 (stereo unspecified)
active: SR leukemia 0.563% | RPMI-8226 leukemia -30.9% | OVCAR-8 ovarian -40.3% | OVCAR-5 ovarian -25.3% | OVCAR-4 ovarian -4.45% | IGROV1 ovarian -24.9% | OVCAR-3 ovarian -23.9% | NCI/ADR-RES ovarian -24.4% | MDA-MB-435 melanoma -72.1% | SW-620 colon -37% | MCF7 breast -0.467% | HCT-116 colon -32.1% | HCC-2998 colon -92.2% | KM12 colon -30.9%
inactive: HS 578T breast 38.3% | BT-549 breast 42.9%
